# Source: PubChem
# A selection: hits, their analogues and other compounds. The true share with any hit is near 2.8%.
# SENP6 inh = SENP6 protease inhibitors, primary screen, biochemical, luminescence, uHTS; Sentrin-specific protease 6 (Homo sapiens), Q9GZR1; Recombinant SENP6 catalytic domain, aminoluciferin luminescence; inhibition, % at 10 µM; 330,000 tested, 1.8% active;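 active = inhibition above about 50% at the single tested dose, limit read from the data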;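 note: plate controls were DMSO wells with enzyme for no effect and DMSO wells lacking enzyme for full effect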
# HSP90 refold inh = HSP90 inhibitors, primary screen, cell lysate, luminescence; Heat shock protein HSP 90 (rabbit reticulocyte lysate; luciferase refolding); Rabbit reticulocyte lysate, luciferase refolding luminescence, 3 h; inhibition, % at 5.6 µM; 290,000 tested, 0.91% active; AID 1789, 2009;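 active = inhibition above the screen-wide mean plus 3 SD, computed separately per campaign, cut at about 16% in these data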;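 note: 0% = DMSO wells and 100% = 60 µM geldanamycin wells; inhibitors lower the luminescence because luciferase stays unfolded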
# SENP8 block-1 = SENP8 protease inhibitors, primary screen, biochemical, luminescence; purified SENP8, Z-RLRGG-aminoluciferin cleavage; inhibition, % at 10 µM; 330,000 tested, 1.2% active; in the data active = inhibition above about 50%
# SENP8 block-2 = human SENP8 protease inhibitors, primary screen, biochemical, fluorescence, Nedd8 protein substrate, uHTS; Sentrin-specific protease 8 (Homo sapiens), Q96LD8; recombinant SENP8; inhibition, % at 20 µM; 360,000 tested, 0.64% active; in the data active = inhibition mostly above about 40%, no sharp cut-off; inactive = mostly below about 27%
# SENP7 inh = SENP7 protease inhibitors, primary screen, biochemical, luminescence, uHTS. 330,000 tested, 1.5% active. inhibition, % at 5 µM. Sentrin-specific protease 7 (Homo sapiens), Q9BQF6. AID 434973, 2010. recombinant SENP7, Z-RLRGG-aminoluciferin luminescence, 40 min;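 active = inhibition above about 50% at the single test dose, limit read from the data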;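 note: plate controls were DMSO with enzyme for no effect and no enzyme buffer wells for full effect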
# Target sequence (Q9BQF6 706-1050 limits assumed): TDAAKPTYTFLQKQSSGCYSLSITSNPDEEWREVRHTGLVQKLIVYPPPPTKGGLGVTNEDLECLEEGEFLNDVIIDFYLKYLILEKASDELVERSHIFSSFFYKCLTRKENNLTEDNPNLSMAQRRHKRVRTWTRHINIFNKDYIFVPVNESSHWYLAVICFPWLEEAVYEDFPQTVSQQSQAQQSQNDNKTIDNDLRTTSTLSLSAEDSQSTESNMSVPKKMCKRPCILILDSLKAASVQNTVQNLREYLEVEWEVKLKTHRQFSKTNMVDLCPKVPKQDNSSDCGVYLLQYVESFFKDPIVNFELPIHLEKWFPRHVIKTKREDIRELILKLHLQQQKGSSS
# * marks the source's active call; other numbers are inactive results; · = not tested or not shown.
SMILES,SENP6 inh,HSP90 refold inh,SENP8 block-1,SENP8 block-2,SENP7 inh
COc1ccc2c(c1OC)C(=O)O[C@@H]2[C@H]1c2c(cc3c(c2OC)OCO3)CCN1C,5.7,-3.2,-3.5,44.0*,3.0
CCCNC(=O)C(Cc1ccccc1C)NC(=O)c1ccc(C#N)cc1 (stereo unspecified),0.1,·,-0.5,6.6,5.1
COc1ccc(C(=O)Nc2nc3ccccc3[nH]2)cc1OC,-10.2,6.5,-19.2,-20.2,-9.6
O=C(CSc1nc2ccccc2o1)NC(=O)NCc1ccccc1,-0.2,3.7,-0.5,18.0,-14.4
CCOC(=O)C1CCCN(C2=C(NS(=O)(=O)c3ccc(Br)cc3)C(=O)c3ccccc3C2=O)C1 (stereo unspecified),42.9,1.2,16.3,57.6*,38.7
Oc1ccc(N=Nc2cccc(Cl)c2)cc1C=Nc1ccc(N2CCOCC2)cc1,·,-0.6,·,52.6*,·
Cc1ccc(O)c(N=CC2=C(O)c3ccccc3C2=O)c1,45.6,10.9,21.9,83.6*,28.6
CC(=O)Oc1ccc(/C=C2/C(=O)N(c3ccccc3)N=C2C)cc1,14.3,5.8,3.5,44.9*,35.7
CNC(C)C#Cc1ccc2oc3cc(C)c(C)cc3c(=O)c2c1 (stereo unspecified),84.1*,·,68.6*,-94.1,42.6
Cc1cc(=O)[nH]c(SCCOc2ccc3c(c2)CCC3)n1,46.7,-0.7,49.5,7.5,27.4
CC(C)(C)c1ccc(S(=O)(=O)/N=C2\C=C(NS(=O)(=O)c3ccccc3)C(=O)c3ccccc32)cc1,26.6,-1.2,3.5,51.1*,7.4
Cc1nnc(N/N=C\c2ccc(-c3cccc(C(=O)O)c3)o2)n1N,52.4*,6.6,25.3,-360.1,4.7
O=C(O)c1ccc(-c2nc(-c3ccccc3)cs2)cc1,97.1*,6.3,92.0*,-86.7,89.1*
Cc1cccc(NC2=C(NC(=O)c3ccccc3)C(=O)c3ccccc3C2=O)c1,43.5,6.3,18.3,75.8*,17.4
S=C(NC1CCCCC1)N1CCOCCOCCN(C(=S)NC2CCCCC2)CCOCC1,-11.1,-0.3,-6.5,7.5,9.0
Nc1ccc2oc3ccccc3c2c1,10.5,16.2*,0.5,-131.5,1.8
S=C(NCc1cccs1)Nc1cccc2ccccc12,10.6,2.2,3.7,-17.3,4.3
Cc1ccccc1C(=O)Nc1nnc(-c2ccco2)s1,53.8*,7.5,44.4,-197.1,73.3*
CC(=O)Nc1ccc(/C=C/c2nc3ccccc3[nH]c2=O)cc1,13.3,0.7,-7.7,-184.0,-2.7
O=C(NC1=C(Nc2ccc(Cl)cc2)C(=O)c2ccccc2C1=O)c1ccccc1,12.1,-0.4,10.8,52.0*,12.9
O=C(CNCc1ccccn1)Nc1cc(C(F)(F)F)ccc1N1CCOCC1,-11.3,10.7,-0.2,1.2,-11.4
O=C(Nc1nc2c(s1)CCCC2)c1cccnc1,35.7,2.6,15.9,-1.7,49.1
C/C(N)=C(/C#N)C(=O)COC(=O)Cc1coc2ccc3ccccc3c12,5.2,1.1,1.8,-45.8,-1.9
Clc1ccccc1-c1nnc(-c2cccnc2)o1,19.2,-2.6,-4.5,6.5,1.3
C/C(=N\NC(=O)c1ccncc1)c1ccc(N2CCOCC2)cc1,-6.9,·,-7.3,15.7,-2.8
SMILES,SENP6 inh,HSP90 refold inh,SENP8 block-1,SENP8 block-2,SENP7 inh
O=C(c1cccc(OCc2ccccc2)c1)N1CCOCC1,-3.1,-1.1,-4.2,15.6,1.8
O=S(=O)(c1ccc(OCC(O)CNCc2ccco2)c(Cl)c1)N1CCOCC1 (stereo unspecified),-11.8,2.0,-8.7,11.2,-5.9
[O-]/[N+](=C\C=C\c1ccccc1)c1ccccc1,73.0*,1.9,57.5*,-2.0,-0.8
COc1ccc(OC)c(NC(=O)c2cnn(-c3ccccc3)c2C)c1,-3.1,-1.8,1.6,5.5,5.5
O=C(NCC12CC3CC(CC(C3)C1)C2)c1cc2n(n1)C(C(F)(F)F)CC(c1ccco1)N2 (stereo unspecified),19.2,29.7*,9.9,4.9,6.7
Cc1cc2c(c(=O)o1)C1(C(=O)N(C)c3ccccc31)C(C#N)=C(N)O2 (stereo unspecified),-4.8,4.6,-13.0,18.4,0.0
